Among all 48,000 compounds or so, about 13,000 (27%) showed an effect of 50% or more. Some of the results follow.

This test has as its system Wolbachia pipientis. In words: Anti-Wolbachia Cell-Based Screen. In kind it is functional. Details: scale not given: in the data most compounds retested in dose-response had high values. To be noted: 5 µM.
On to `CCOC(=O)CN1CCC(C(=O)c2cc(F)ccc2F)CC1`, for which the “Percent Effect” value is -15.3%. Next, `O=C1C[C@H]2CC[C@@H](CN1)N2C(=O)CCc1ccsc1`: 104.7%; `Cc1ccc(CNS(=O)(=O)CC2=NC(=O)n3cccc3C2=O)cc1`: 16.21%; `CCN1CCC(NC(=O)CN2CCCCC2Cn2cccn2)CC1` (stereo unspecified): 8.022%.

In the case of `O=C(NCc1ccc(-c2ccn[nH]2)cc1)N1CCC(N2CCCC2)C1` (stereo unspecified), the “Percent Effect” value is 1.692%.

For the compound `COc1cc(NC(=O)N(C)Cc2ccc(Br)o2)ncn1`, the “Percent Effect” value is 1.624%.

For the compound `CC(=O)Nc1nc(C(=O)N2CCCC2c2ccccc2C)cs1` (stereo unspecified), the “Percent Effect” value is -3.064%.

On to `CCc1noc(CN2CCN(Cc3cccs3)CC2)n1`, for which the “Percent Effect” value was determined as 91.28%. As for `CCC1=NC2(CCC(C(=O)Nc3ccc(F)cc3)CC2)C(=O)N1C` (stereo unspecified), the “Percent Effect” value was 104.8%. Take `CC1CN(c2ccc(CNC(=O)NCCO)cn2)CCO1` (stereo unspecified): the “Percent Effect” value is listed as -1.494%.

In the case of `CC(C)(C)c1cnc(CNc2cccc(Cn3cnnc3)c2)o1`, the “Percent Effect” value is -22.9%.

Regarding `COCCN1CC(=O)c2sc(NCc3ccccc3)nc2C1`, the “Percent Effect” value is on record as 105.3%. Regarding `CCc1ncc(CN(C)C(=O)Nc2cccnc2N2CCCC2)s1`, the “Percent Effect” value was 10.11%. With `OCCOCCN1CCCC1c1nc2cc(F)ccc2[nH]1` (stereo unspecified), the “Percent Effect” value was -0.6121%. The same measure for `Cc1ccc(OCC(C)NS(C)(=O)=O)cc1` (stereo unspecified): 1.319%. For `CCn1cnnc1CNC(=O)N1CCN(c2nccs2)CC1`, the “Percent Effect” value is given as 84.21%. As for `N#Cc1ncn(CCS(=O)(=O)c2ccccc2)n1`, the “Percent Effect” value is on record as 11.97%. With `CC(c1ccccn1)N(C)Cc1ccc(-n2cncn2)cc1` (stereo unspecified), the “Percent Effect” value was determined as 115.2%.

Take `Cc1ccc2c(ccn2CCC(=O)O)c1`: the “Percent Effect” value was -5.722%.

As for `Cc1nn(C)c(NC(=O)C2SCCc3ccccc32)c1C` (stereo unspecified), the “Percent Effect” value was -51.32%. The same measure for `Cn1cccc1C(=O)N1CCC2(CC1)CN(c1ccccn1)CCO2.O=C(O)C(F)(F)F`: -8.251%.

For the compound `Cc1nc(CN2CCc3nn(C(C)C)c(=O)cc3C2)oc1C`, the “Percent Effect” value was -3.167%. Turning to `CC(SCCC(=O)NC(N)=O)c1c(F)cccc1F` (stereo unspecified), the “Percent Effect” value is listed as -3.785%. The same measure for `CN(Cc1cccc(CCN)c1)Cc1cccc2ncccc12`: 97.29%; for `CCc1cnc2c(c1NCc1ccncc1)c(=O)n(C)c(=O)n2C`: -11.7%; for `Cc1cccc2nc(C(=O)N3CCC(Nc4cccnn4)CC3)cn12`: -6.08%.

For `CC(C)(C)n1cc(C(=O)N2CCN(Cc3ccsc3)CC2)cn1`, the “Percent Effect” value was 2.604%. The same measure for `CO[C@H]1CN(c2ccccc2)S(=O)(=O)[C@@]12CCN(Cc1ccccc1)C2`: 88.28%; for `CC(=O)NC1CCN(c2cc(-c3ccccc3)nc3c(C)c(C)nn23)C1` (stereo unspecified): -1.812%; for `CCCc1noc(C(C)N2CC(n3cccn3)C2)n1` (stereo unspecified): 2.136%. The same measure for `NC(=O)NCCC(=O)N1CCC(c2cc(-c3ccccc3Cl)n[nH]2)CC1`: -13.9%; for `O=C(c1ccnnc1)N1CCC2(CC1)CCN(C(=O)c1cccnc1)C2`: 96.42%; for `O=C(C1CCC1)N1CCCC(c2cccc(-n3ccnc3)n2)C1` (stereo unspecified): 120%.

Turning to `N#Cc1ccc(N2CCC3(CC2)COCCN3Cc2cccnc2)cc1.O=C(O)C(F)(F)F`, the “Percent Effect” value amounted to -19.62%. Next, `CC(C)C1COC2(CCN(Cc3ccco3)CC2)C1.O=C(O)C(F)(F)F` (stereo unspecified): 8.563%.

As for `NC(=O)c1ccc(-n2ccnc2C2CC2)cc1N1CCCC1`, the “Percent Effect” value came out at 30.18%. Regarding `NC(=O)NC(=O)CCN(Cc1ccccc1)CC1CCOCC1`, the “Percent Effect” value is listed as -17.87%. The same measure for `Cn1cccc1C(=O)N1C[C@@H]2COC[C@]2(CNS(C)(=O)=O)C1`: -3.959%; for `O=C([C@H]1CCCO1)N1CCC2(CC1)Cc1ccccc1CNC2=O`: -31.67%; for `O=C(c1c[nH]c(=O)[nH]c1=O)N1CCCC(c2cnccn2)C1` (stereo unspecified): 111.3%. Turning to `Cc1nc(C)n(CC2CCCN2CC(=O)Nc2nncs2)n1` (stereo unspecified), the “Percent Effect” value was -3.74%. As for `Cc1ccc(C(=O)N2CC[C@H]3[C@H]2CCN3CC2CCOCC2)cc1F.O=C(O)C(F)(F)F`, the “Percent Effect” value came to 1.153%. Next, `Cc1nccn1-c1cc(CNS(=O)(=O)N2CCCC(C)C2)ccn1` (stereo unspecified): 1.62%.

Take `Cc1occc1C(=O)N1CCC2(CCCN(Cc3nccs3)C2)C1.O=C(O)C(F)(F)F` (stereo unspecified): the “Percent Effect” value is 1.287%. Turning to `F[C@@H]1CN(CC2CC2)C[C@@H]1OCc1nc2ccccc2o1`, the “Percent Effect” value is -15.91%. Next, `CSc1ncc(CN2CC(Oc3c(C)cccc3C)C2)cn1`: -6.082%. `Cn1cccc1-c1cc(C(=O)N2CCCCC2c2ccc(F)cc2)[nH]n1` (stereo unspecified): the “Percent Effect” value is on record as 6.407%. Next, `O=C(NCCCN1CCOCC1)c1ccc(-c2ccccc2)[nH]c1=O`: -4.893%. Next, `CNc1nc(C(=O)N2CCC3(CCCN(C)C3=O)C2)cs1` (stereo unspecified): -18.85%. Take `CNc1cc(C)nc(N2C[C@H](NC(=O)C3CCOCC3)[C@@H](C3CC3)C2)n1`: the “Percent Effect” value is listed as -20.28%. Take `O=C(O)C(F)(F)F.O=C1COC2(CCN(Cc3nccs3)CC2)CN1c1ccccc1`: the “Percent Effect” value stood at 109.8%.

These data come from ChEMBL document CHEMBL3988442, “University of Dundee, Small-Polar-MMV Screening Library” (2021).
